# Screening results: PubChem, several laboratories
# GRK2 aptamer HTS: inhibitors of human GRK2 displacing RNA aptamer. P25098. bead flow cytometry, FAM-aptamer displacement from GRK2. inhibition of aptamer binding, % at 10 µM. actives 0.59% (n = 330,000). AID 488847;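 active = inhibition of aptamer binding above 40%, roughly 3 SD of noise, on plates passing a quality check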;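 note: median bead fluorescence of bound FAM aptamer so fluorescent compounds give negative values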
# Target sequence (P25098 whole entry, looked up): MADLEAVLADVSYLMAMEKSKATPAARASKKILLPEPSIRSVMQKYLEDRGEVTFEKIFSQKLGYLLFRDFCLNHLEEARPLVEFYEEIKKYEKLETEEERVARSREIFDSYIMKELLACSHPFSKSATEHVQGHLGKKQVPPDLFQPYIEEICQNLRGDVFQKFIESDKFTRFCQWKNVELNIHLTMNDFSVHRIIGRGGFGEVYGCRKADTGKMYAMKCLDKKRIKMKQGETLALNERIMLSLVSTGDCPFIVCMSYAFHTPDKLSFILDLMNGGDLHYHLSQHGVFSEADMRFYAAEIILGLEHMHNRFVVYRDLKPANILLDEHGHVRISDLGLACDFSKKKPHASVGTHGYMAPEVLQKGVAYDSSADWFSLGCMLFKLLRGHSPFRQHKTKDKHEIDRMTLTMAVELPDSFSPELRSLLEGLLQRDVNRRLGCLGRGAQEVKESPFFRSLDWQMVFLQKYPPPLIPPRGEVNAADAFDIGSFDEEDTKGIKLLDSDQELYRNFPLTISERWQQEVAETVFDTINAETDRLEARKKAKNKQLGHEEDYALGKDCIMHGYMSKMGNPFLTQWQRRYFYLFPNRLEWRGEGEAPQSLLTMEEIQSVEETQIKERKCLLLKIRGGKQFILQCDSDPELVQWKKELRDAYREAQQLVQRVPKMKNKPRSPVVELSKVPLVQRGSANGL
# Rce1 inhib: yeast Ras-converting enzyme inhibition; Q03530; yeast membranes, quenched prenylated peptide cleavage fluorescence; calls only; actives 0.27% (n = 290,000); AID 2563;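 active = fall in fluorescence gain of 50% or more versus controls, with final raw signal at or below 3038400; inconclusive = same 50% fall but final raw signal above 3038400; inactive = fall in fluorescence gain under 50%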;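 note: plate controls were neutral control wells for no effect and wells lacking membranes for full effect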
# Rtt109 HAT inh: inhibitors of Candida albicans Rtt109/Vps75 histone acetyltransferase | Q5AAJ8 | purified Rtt109/Vps75, ThioGlo CoA-SH fluorescence, 4 h | inhibition, % at 34.9 µM | actives 0.16% (n = 330,000);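 active = inhibition of at least 50% in every replicate; inconclusive = best replicate reaches 50% inhibition but some replicates fall short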
# ALR inh: human ALR oxidase inhibition via reduced H2O2; actives 3.8% (n = 290,000); AID 485317; inhibition, % (concentration not given with the values); purified ALR, DTT oxidation, H2O2 HRP-luminol luminescence; P55789;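 active = mean replicate inhibition above about 79%, with every replicate also reaching it, limit read from the data; inconclusive = only one of the two criteria met; inactive = mean below limit and not every replicate reaching it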
# HDAC3 inh: inhibitors of human histone deacetylase 3 | O15379 | recombinant HDAC3, fluorogenic peptide/trypsin coupled, fluorescence | inhibition, % at 8.3 µM | actives 0.15% (n = 320,000) | AID 2718; in the data active = inhibition above about 26%, passing the limit was not always enough; inconclusive = no clear call, values can overlap the other calls
# Efflux pump mplx: blocks antifungal efflux pumps in multiplex yeast assay. S. cerevisiae Candida pump triplex, Nile Red efflux. actives 0.44% (n = 330,000). inhibition, % at 10 µM;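 active = plate passing quality check with inhibition over a set limit, or well fluorescence over plate mean plus 4 SD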;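 note: Nile Red retained in pooled yeast measured as flow cytometry median fluorescence; 0% = buffer negative control and 100% = Enniatin B positive control; higher means more Nile Red kept so more efflux inhibition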
# An asterisk follows results filed as active; i = inactive; ? = inconclusive; . = not tested or not shown; + = active, no number. A selection: hits, their analogues and other compounds. The true share with any hit is near 4.5%.
SMILES,GRK2 aptamer HTS,Rce1 inhib,Rtt109 HAT inh,ALR inh,HDAC3 inh,Efflux pump mplx
Cc1ccc(N2C(=O)CC(Sc3cccs3)C2=O)cc1 (stereo not drawn),0,i,-1,56,1,0
O=C(COC(=O)C1=COCCO1)Nc1ccc(Br)cc1Br,2,.,-6,1,-8,0
Cc1ccc(C(=O)n2nc(-c3ccccc3)nc2NCc2ccco2)cc1,2,i,10,2,2,0
CCn1c2ccccc2c2cc(NC(=O)CSc3nnc(-c4ccc(OC)c(OC)c4)n3N)ccc21,0,i,1,98*,4,0
O=C(NCC(=O)N1CCN(c2ccccc2O)CC1)c1ccco1,1,i,3,90*,2,0
Cc1nc(Nc2ccccc2)sc1C,2,i,5,99*,1,0
Oc1ccccc1Nc1nc(NCC2CCCO2)c2ccccc2n1 (stereo not drawn),0,i,25,99*,-7,0
OCCC1CN(C2CCC2)CCN1Cc1ccc(F)c(F)c1 (stereo not drawn),1,i,7,.,1,0
CCOC(=O)c1ccc(NC(=O)CSCCC(=O)O)cc1,0,i,-2,99*,-3,0
C=CC[C@@H](CC(=O)N[C@@H](CO)Cc1ccccc1)C(=O)N[C@@H](COC(=O)[C@H](CC=C)CC(=O)OC(C)(C)C)Cc1c[nH]c2ccccc12,0,.,-10,-7,39*,0
N[C@@H](Cc1ccc(O)c(O)c1)C(=O)O,.,.,4,.,.,.
CCCC(C(=O)NC1CCCC1)N(C(=O)c1snc(C(N)=O)c1N)c1ccc(F)cc1 (stereo not drawn),.,i,-8,.,.,.
COc1cc(/C=N/NC(=O)C2CCN(CC(O)COCc3ccccc3)CC2)cc(OC)c1OC (stereo not drawn),1,i,1,-9,7,0
CCC(NC(=O)Nc1ccc(O)cc1)(C(F)(F)F)C(F)(F)F,4,.,-2,99*,5,0
COc1ccc(-c2nc(NC(=O)CSCCO)sc2C)cc1,2,i,-1,98*,7,0
O=C(NCc1n[nH]c(=S)n1-c1ccccc1)c1ccc(S(=O)(=O)N2CCOCC2)cc1,0,i,2,91*,-2,0
COc1ccc(NC(=O)CSc2nc(O)c(Cc3ccccc3)c(=O)[nH]2)cc1,3,i,11,99*,6,-1
CCN(CC)C(=O)c1sc2[nH]c(=S)n(-c3ccccc3)c(=O)c2c1C,1,i,-3,0,0,-1
O=c1[nH]c(/C=C\c2ccccc2F)nc(O)c1[N+](=O)[O-],3,i,-10,97*,2,0
COC1CCCCC1Nc1cccc(SC)c1 (stereo not drawn),2,i,-6,99*,1,0
Oc1ccc(-c2nc(-c3ccc(O)c(O)c3)cs2)cc1,1,i,13,99*,9,0
COc1cc(NS(=O)(=O)c2ccc(NC(=O)/C=C/c3cccc([N+](=O)[O-])c3)cc2)ncn1,2,i,6,89*,2,0
CC(C)C(=O)NC(C)C(c1cccs1)N1CCN(c2ccccc2)CC1 (stereo not drawn),0,i,41,15,5,0
Cc1nc2cc(Cl)c(Cl)cc2n1-c1ccccn1,1,i,-4,-13,3,0
COc1ccccc1C(=O)Nc1ccc(OCC(=O)N2CC(C)CC(C)C2)cc1 (stereo not drawn),0,.,53*,-28,0,0
SMILES,GRK2 aptamer HTS,Rce1 inhib,Rtt109 HAT inh,ALR inh,HDAC3 inh,Efflux pump mplx
CC(=O)c1c(NCc2ccccc2)nc(=O)n(-c2ccccc2)c1C,0,i,0,0,7,0
c1ccc(C[n+]2cccc3c4ccccc4ccc32)cc1,1,+,-99,1,-54,0
COc1cc([C@H]2c3c(cc(OC)c(O)c3OC)C[C@@H](CO)[C@@H]2CO[C@@H]2O[C@H](CO)[C@@H](O)[C@H](O)[C@H]2O)cc(OC)c1O,0,.,0,.,0,0
Cc1ccc(S(=O)(=O)Nc2c(C(=O)O)[nH]c3ccccc23)cc1C,5,i,-3,98*,2,0
O=C(CN(Cc1ccc(F)cc1)S(=O)(=O)c1ccc(S(=O)(=O)N2CCOCC2)cc1)Nc1ccccc1,0,i,-9,-2,9,0
CC(/C=N/NC(=O)c1nnn(-c2nonc2N)c1CN1CCCCC1)c1ccccc1 (stereo not drawn),2,i,5,-5,-2,0
COC(=O)c1ccc2nc(-c3cccc(N)c3)cn2c1,0,i,3,99*,-5,0
COc1cccc(/C=C2/Sc3ccc(C(=O)NCCCN4CCCC4)cc3NC2=O)c1,0,i,60*,-4,-2,0
Cc1ccc(CNC(=O)C(C)C2Sc3ccccc3NC2=O)cc1 (stereo not drawn),1,i,-4,-6,-1,0
Cc1ccc(Oc2coc3cc(OC(=O)c4cccs4)ccc3c2=O)cc1,2,i,2,.,10,0
COc1cc(CN2CCCN(C)CC2)cc([N+](=O)[O-])c1O,0,i,-1,.,-5,0
COc1ccc(C)cc1-n1nnnc1SCC(=O)NC1CCS(=O)(=O)C1 (stereo not drawn),4,.,-6,.,-2,0
CC1CCCC(C)N1c1nnc(N)s1 (stereo not drawn),1,i,2,95*,1,0
COC(=O)[C@@H](NC(=O)c1ccc(OC2CCN(Cc3ccccn3)CC2)cc1)C(C)C,0,i,.,22,3,0
CC(C)c1nc2cc(C(=O)N3CCN(c4cnccn4)CC3)ccc2o1,3,.,17,7,1,0
COc1ccc(-c2csc3[nH]c(=S)n(-c4ccccc4)c(=O)c23)cc1OC,6,i,6,83*,3,0
O=C1c2sc3nc4n(c(=O)c3c2CCC1Br)CCCCC4 (stereo not drawn),1,i,3,82*,17,0
O=C(O)c1ccc2c(=O)n3c(nc2c1)/C(=C/c1cccc(Cl)c1Cl)CCCC3,2,i,8,97*,-2,0
COc1cc(C(=O)NCC(=O)NCC2COc3ccccc3O2)cc(OC)c1OC (stereo not drawn),1,i,-3,6,0,0
CC(C)(C)c1ccc(C(=O)N2CCCN(C(=O)c3ccc(C(C)(C)C)cc3)CC2)cc1,1,i,6,-21,11,0
O=c1c2ccccc2sn1-c1cc(S(=O)(=O)N2CCOCC2)ccc1N1CCOCC1,0,i,122*,33,18,0
CC1(C)CC(=O)N(c2cc(Cl)cc(Cl)c2)C(=O)C1,0,i,0,-5,-3,0
CCN(CC(=O)NCc1ccco1)S(=O)(=O)c1ccc(OC)cc1,0,i,1,-7,-4,0
CC(/C=C1\SC(=S)N(NS(=O)(=O)c2ccccc2)C1=O)=C\c1ccccc1,2,i,14,98*,4,0
